IDE exosite inh: exo-site inhibitors of human insulin-degrading enzyme; P14735; purified IDE, FL-6b probe fluorescence polarization; active compounds read low; z-score at 20 µM; hit rate 6.3% among 17,000;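 active means z-score of -3 or lower, meaning strong loss of probe binding signal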;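 further: His-tagged human IDE residues 42-1019 made in E. coli with 30 nM FL-6b probe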
Target sequence (P14735 42-1019 limits assumed): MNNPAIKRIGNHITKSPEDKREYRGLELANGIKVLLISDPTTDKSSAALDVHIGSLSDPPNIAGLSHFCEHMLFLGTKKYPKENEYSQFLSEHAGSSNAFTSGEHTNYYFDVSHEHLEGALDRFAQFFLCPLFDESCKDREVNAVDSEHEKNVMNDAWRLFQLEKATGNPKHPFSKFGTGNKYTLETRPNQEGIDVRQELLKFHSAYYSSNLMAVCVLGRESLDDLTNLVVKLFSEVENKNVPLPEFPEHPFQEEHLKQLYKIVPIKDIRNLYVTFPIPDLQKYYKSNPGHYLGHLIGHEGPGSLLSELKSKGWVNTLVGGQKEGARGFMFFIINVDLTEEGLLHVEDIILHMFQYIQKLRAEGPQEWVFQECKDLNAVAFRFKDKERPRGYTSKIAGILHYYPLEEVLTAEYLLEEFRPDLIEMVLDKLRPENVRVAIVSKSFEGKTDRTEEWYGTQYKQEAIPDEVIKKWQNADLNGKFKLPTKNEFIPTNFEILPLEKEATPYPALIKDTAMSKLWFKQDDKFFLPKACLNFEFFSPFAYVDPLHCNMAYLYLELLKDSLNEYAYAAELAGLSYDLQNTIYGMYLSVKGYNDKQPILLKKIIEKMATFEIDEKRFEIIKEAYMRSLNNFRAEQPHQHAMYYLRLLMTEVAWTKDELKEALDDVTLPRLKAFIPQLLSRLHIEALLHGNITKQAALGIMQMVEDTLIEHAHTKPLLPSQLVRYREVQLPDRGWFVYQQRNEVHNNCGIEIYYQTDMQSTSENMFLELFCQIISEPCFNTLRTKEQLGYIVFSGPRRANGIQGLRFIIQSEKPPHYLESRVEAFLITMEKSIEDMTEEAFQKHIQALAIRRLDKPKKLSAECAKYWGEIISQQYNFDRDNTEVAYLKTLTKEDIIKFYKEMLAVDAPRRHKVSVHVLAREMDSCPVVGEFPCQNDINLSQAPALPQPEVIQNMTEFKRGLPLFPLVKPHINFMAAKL
Hits are given with their value; . = inactive; ! = a repeat was not active. Only a selection was taken, and hits are over-represented in it overall.

SMILES | IDE exosite inh
O=C(NC[C@@H]1N[C@@H](CO)[C@@H]1c1ccccc1)C1CC1 | .
Cc1ccccc1-c1ccc([C@@H]2[C@H](CO)N3CCCCN(S(=O)(=O)c4cn(C)cn4)C[C@@H]23)cc1 | -16
CN1c2ccc(Br)cc2[C@@H]2[C@@H](CCN2C(=O)CN2CCOCC2)[C@@H]1CO | .
CCCNC(=O)N1CC(=O)N2[C@H](CO)[C@H](c3ccc(-c4ccc(F)cc4)cc3)[C@@H]2C1 | .
O=C(NC1CCCC1)N1CCCCN2[C@H](CO)[C@@H](c3ccc(/C=C/c4ccccc4)cc3)[C@@H]2C1 | .
O=C(CN1CCOCC1)N1CCCCN2[C@H](C1)[C@H](c1ccc(/C=C/c3ccccc3)cc1)[C@@H]2CO | -8.2
COc1ccc(C#Cc2ccc([C@H]3[C@@H](CO)N4CCCCN(Cc5ccncc5)C[C@H]34)cc2)cc1 | .
O=C(c1ccccn1)N1CC(=O)N2[C@H](C1)[C@H](c1ccc(C#CCc3ccccc3)cc1)[C@@H]2CO | .
O=C1CN(S(=O)(=O)c2cccc(F)c2)C[C@H]2[C@H](c3ccc(C4=CCCC4)cc3)[C@@H](CO)N12 | .
O=C(C[C@H]1CC[C@@H]2[C@H](COC[C@H](O)CN2C(=O)c2cnccn2)O1)N1CCN(c2ccccc2)CC1 | .
Cn1cnc(S(=O)(=O)N2CCCCN3[C@H](C2)[C@H](c2ccc(-c4ccccc4F)cc2)[C@@H]3CO)c1 | .
CC(C)C#Cc1ccc([C@@H]2[C@@H](CO)N3CCCCN(C(=O)NC(C)C)C[C@@H]23)cc1 | .
CCCNC(=O)N1CC(=O)N2[C@@H](CO)[C@H](c3ccc(-c4ccc(F)cc4)cc3)[C@@H]2C1 | .
COc1cccc(C#Cc2ccc([C@@H]3[C@H](CO)N4C(=O)CN(C(C)=O)C[C@@H]34)cc2)c1 | -15
O=C(CC1CC1)N1CC(=O)N2[C@H](CO)[C@@H](c3ccc(C#Cc4ccccc4)cc3)[C@H]2C1 | -6.4
COc1cccc(-c2ccc([C@H]3[C@H]4CN(C(=O)C5CCCCC5)CC(=O)N4[C@H]3CO)cc2)c1 | -3.4
CO[C@H]1CN(C)C(=O)c2cc(NC(=O)NC(C)C)ccc2OC[C@@H](C)N(Cc2ccccc2)C[C@H]1C | .
CO[C@@H]1CN(C)C(=O)c2cc(NC(=O)CN(C)C)ccc2OC[C@@H](C)N(Cc2ccccc2F)C[C@H]1C | .
Cn1cnc(S(=O)(=O)N2CCCCN3[C@H](C2)[C@@H](c2ccc(-c4ccccc4F)cc2)[C@@H]3CO)c1 | .
COCC(=O)N1CC(=O)N2[C@H](CO)[C@H](c3ccc(C#CC4CCCCC4)cc3)[C@@H]2C1 | .
O=C(NC[C@H]1N[C@H](CO)[C@@H]1c1ccc(-c2cncnc2)cc1)C1CCCCC1 | .
O=C(C1CCOCC1)N1CC(=O)N2[C@H](CO)[C@@H](c3ccc(C#Cc4cccc(F)c4)cc3)[C@H]2C1 | -4.4
O=C(C[C@H]1C[C@H]2c3cc(NC(=O)C4CCOCC4)ccc3O[C@H]2[C@H](CO)O1)NCc1cccnc1 | .
COCC(=O)NC[C@H]1N[C@H](CO)[C@H]1c1ccc(-c2ccccc2F)cc1 | -3.27
O=C(Nc1ccccc1)N1CC(=O)N2[C@@H](CO)[C@@H](c3ccc(C#CC4CC4)cc3)[C@@H]2C1 | .
SMILES | IDE exosite inh
Cc1cccc(-c2ccc(C3[C@@H]4CN(C(=O)C5CCCCC5)C[C@H]3N4)cc2)c1 (stereo partly specified) | -5.4!
CO[C@H]1CN(C)C(=O)c2ccc(NC(=O)Nc3ccccc3Cl)cc2OC[C@@H](C)NC[C@@H]1C | .
CCCNC(=O)N1CC(=O)N2[C@H](CO)[C@@H](c3ccc(-c4cccc(C)c4)cc3)[C@@H]2C1 | -22
CCCNC(=O)N[C@@H]1C=C[C@H](CC(=O)N2CCN(C)CC2)O[C@@H]1CO | .
C/C=C/c1ccc([C@@H]2[C@@H](CO)N(C(C)=O)C23CN(C(=O)NC2CCCCC2)C3)cc1 | .
COc1cccc(C#Cc2ccc([C@H]3[C@@H](CO)N4C(=O)CN(C(=O)C5CC5)C[C@H]34)cc2)c1 | -9.5
CCCNC(=O)N1[C@H](C#N)[C@H](c2ccccc2-c2ccc(C)cc2)[C@@H]1CO | .
CNC[C@@H]1OCCCC[C@@H](C)Oc2ccc(NC(=O)Nc3ccc(OC)cc3)cc2C(=O)N([C@H](C)CO)C[C@H]1C | .
CCC(=O)NC[C@H]1N[C@H](CO)[C@@H]1c1ccc(-c2ccccc2F)cc1 | .
COc1ccccc1-c1ccc([C@H]2[C@H](CO)N[C@@H]2C#N)cc1 | -4.2
O=C1CN(S(=O)(=O)Cc2ccccc2)C[C@@H]2[C@@H](c3ccc(C#CCC4CCCC4)cc3)[C@H](CO)N12 | .
COc1ccccc1NC(=O)N1[C@H](CO)[C@@H](c2ccccc2)[C@@H]1C#N | .
OC[C@H]1[C@H](c2ccc(C#Cc3ccccc3)cc2)[C@@H]2CN(Cc3cncnc3)CCCCN12 | -4.5
COc1ccc(-c2ccc([C@H]3[C@@H](CO)N4C(=O)CN(C(=O)NC(C)C)C[C@@H]34)cc2)cc1 | .
CCC(=O)N1[C@@H](CO)[C@@H](c2ccccc2)C12CN(C(=O)c1ccc3c(c1)OCO3)C2 | .
C/C=C/c1ccc2c(c1)[C@@H]1[C@@H](CCN1C(=O)Cc1ccncc1)[C@@H](CO)N2C | .
Cc1ccccc1-c1ccc([C@H]2[C@@H](CO)N3CCCCN(S(=O)(=O)c4cn(C)cn4)C[C@H]23)cc1 | -16.6
C/C=C/c1ccc([C@H]2[C@@H](C#N)N(c3ncc(CC)s3)[C@@H]2CO)cc1 | .
O=C(NC[C@@H]1N[C@@H](CO)[C@H]1c1ccccc1)c1ccccc1F | .
CC(C)C#Cc1ccc([C@@H]2[C@@H](C#N)N(C(=O)CN(C)C)[C@H]2CO)cc1 | .
C/C=C/c1ccc([C@H]2[C@@H](CO)N(C(=O)NC3CCCCC3)[C@H]2C#N)cc1 | .
CC(C)NC(=O)N1[C@@H]2CNC[C@H]1C2c1ccc(/C=C/c2ccccc2)cc1 (stereo partly specified) | .
CC(C)NC(=O)N1CCCCN2[C@@H](CO)[C@@H](c3ccc(Br)cc3)[C@@H]2C1 | .
CCC(=O)N1[C@H](CO)[C@@H](c2ccccc2)C12CN(C(=O)Nc1ccccc1F)C2 | .
COc1ccc(-c2ccc([C@@H]3[C@H]4CN(C(=O)C5CCOCC5)CC(=O)N4[C@H]3CO)cc2)cc1 | .
SMILES | IDE exosite inh
O=C(C[C@@H]1CC[C@H]2[C@@H](COC[C@H](O)CN2C(=O)Nc2cccc(F)c2)O1)NCCCN1CCOCC1 | .
COc1ccc(S(=O)(=O)Nc2ccc3c(c2)CC(=O)N([C@H](C)CO)C[C@@H](C)[C@@H](CN(C)C(=O)Nc2c(C)noc2C)O3)cc1 | .
COc1ccc(NC(=O)N2[C@@H]3CNC[C@H]2C3c2ccc(-c3cccc(C(=O)N(C)C)c3)cc2)cc1 (stereo partly specified) | .
CN(C[C@H]1[C@@H](c2ccc(C3=CCCC3)cc2)[C@@H](CO)N1CCC(F)(F)F)S(C)(=O)=O | .
CCC(=O)N1[C@@H](CO)[C@@H](c2ccccc2)C12CN(C(=O)Nc1ccccc1F)C2 | .
CCC(=O)N1CC(=O)N2[C@H](C1)[C@H](c1ccc(C#CC3CCCCC3)cc1)[C@@H]2CO | .
